Laboratory results reported in PubChem BioAssay (NCATS).
Inconclusive results are not listed. The source made the active and inactive calls. Unless noted, calls follow the shape of the dose curve; as a rule, active = well fitted curve in the direction sought with a large enough effect; inconclusive = small, poorly fitted or top-dose-only effect, or another doubt; inactive = no such curve, though single readings can be large; an effect the other way counts as inactive or inconclusive.

Legend:
[1] = qHTS assay for small molecule antagonists of peroxisome proliferator-activated receptor delta signaling (AID 588535); conditions: HEK293T PPARd-UAS-bla, beta-lactamase FRET ratio, 18 h; 460 nm channel;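 also: cells co-treated with a PPAR-delta agonist as stimulator during compound exposure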
Summary of the method: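 Cell-based beta-lactamase assay in antagonist mode: 4000 HEK293T PPAR-delta-UAS-bla cells per well, 5 hr preincubation then 18 hr compound incubation at 37 C. IC50 obtained by Hill equation fitting.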

[2] = target: Peroxisome proliferator-activated receptor gamma (Homo sapiens) (UniProt P37231); assay: qHTS assay for small molecule agonists of peroxisome proliferator-activated receptor gamma signaling (AID 588536; active = well fitted curve in the direction sought with a large enough effect in the signal ratio, with a control signal flat, not every such curve was filed as active; the % refers to the signal ratio;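 also: 0% = DMSO basal wells and 100% = rosiglitazone at 2 µM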); conditions: HEK293 PPARg-UAS-bla, beta-lactamase ratio, 16 h, percent of rosiglitazone response, DMSO as zero; series mostly up to 76.7 µM
Chain of Peroxisome proliferator-activated receptor gamma (Homo sapiens) (P37231 whole entry, looked up): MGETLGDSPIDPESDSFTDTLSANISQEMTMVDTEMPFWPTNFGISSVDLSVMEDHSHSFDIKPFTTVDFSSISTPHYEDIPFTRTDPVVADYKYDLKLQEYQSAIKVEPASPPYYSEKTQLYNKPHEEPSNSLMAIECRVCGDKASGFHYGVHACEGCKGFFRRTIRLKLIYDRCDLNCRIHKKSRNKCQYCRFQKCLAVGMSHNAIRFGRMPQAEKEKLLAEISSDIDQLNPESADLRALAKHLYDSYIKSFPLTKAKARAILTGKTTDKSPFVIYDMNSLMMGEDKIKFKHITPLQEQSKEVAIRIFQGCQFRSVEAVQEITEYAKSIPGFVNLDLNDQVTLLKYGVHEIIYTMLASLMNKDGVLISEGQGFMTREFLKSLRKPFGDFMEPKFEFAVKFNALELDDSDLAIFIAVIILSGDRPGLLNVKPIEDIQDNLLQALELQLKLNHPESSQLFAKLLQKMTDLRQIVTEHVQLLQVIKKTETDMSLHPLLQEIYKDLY
Summary of the method: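 HEK293 UAS-bla reporter line, 1% charcoal/dextran FBS; titration, 16 h, 37 C; CCF4 loading 2 h RT; fluorescence 460/530 nm. Normalized to rosiglitazone 2 uM = 100%, DMSO = 0%.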

[3] = target: Peroxisome proliferator-activated receptor gamma (Homo sapiens) (UniProt P37231); assay: qHTS assay for small molecule antagonists of peroxisome proliferator-activated receptor gamma signaling (AID 588537; active = well fitted inhibition curve with a large enough effect in the signal ratio, with a control signal flat, not every such curve was filed as active; the % refers to the signal ratio;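 also: reporter cells co-stimulated with 50 nM rosiglitazone agonist during compound treatment; % of control where 0% means no effect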); conditions: HEK293 PPARg-UAS-bla, beta-lactamase ratio, antagonist mode; series mostly up to 76.8 µM
Summary of the method: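 Inhibitors of agonist-stimulated UAS-bla reporter activity were sought in HEK293 cells; rosiglitazone (50 nM) defined full signal and DMSO baseline. Curves fitted to Hill model gave IC50 and efficacy.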

[4] = target: Vitamin D3 receptor (Homo sapiens) (UniProt P11473); assay: qHTS assay for small molecule antagonists of vitamin D receptor signaling (AID 588541; calls by dose curve;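 also: receptor activated by calcitriol during compound treatment; % is scaled to controls: 0 for no effect and ±100 for the full control effect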); conditions: HEK293T VDR-UAS-bla, beta-lactamase ratio, antagonist mode; series mostly up to 76.7 µM
Chain of Vitamin D3 receptor (Homo sapiens) (P11473 whole entry, looked up): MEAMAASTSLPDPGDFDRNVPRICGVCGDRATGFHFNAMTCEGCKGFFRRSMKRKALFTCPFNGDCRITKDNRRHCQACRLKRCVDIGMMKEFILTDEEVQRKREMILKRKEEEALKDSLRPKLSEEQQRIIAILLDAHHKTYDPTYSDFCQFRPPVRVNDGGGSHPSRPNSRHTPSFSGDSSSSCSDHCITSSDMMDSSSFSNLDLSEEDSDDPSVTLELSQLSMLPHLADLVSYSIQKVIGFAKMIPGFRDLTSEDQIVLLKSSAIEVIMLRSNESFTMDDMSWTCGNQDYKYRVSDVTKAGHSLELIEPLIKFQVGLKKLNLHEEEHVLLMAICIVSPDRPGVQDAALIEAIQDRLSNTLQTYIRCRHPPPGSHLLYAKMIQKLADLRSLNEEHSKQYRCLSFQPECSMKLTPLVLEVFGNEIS
Summary of the method: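 Antagonist-mode beta-lactamase reporter assay: HEK293T VDR-UAS-bla cells were exposed to titrated compound alongside 1-alpha,25-dihydroxyvitamin D3 at 3 nM final for 16 h. Values were normalized to the 50 nM agonist control and DMSO basal, with IC50 and efficacy from Hill equation fits.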

[5] = target: Vitamin D3 receptor (Homo sapiens) (UniProt P11473); assay: qHTS assay for small molecule agonists of vitamin D receptor signaling (AID 588543; calls by dose curve;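 also: 0% = DMSO basal and 100% = reference agonist control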); conditions: HEK293T VDR-UAS-bla, beta-lactamase ratio, 16 h; series mostly up to 76.8 µM
Summary of the method: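 β-lactamase reporter, VDR-UAS-bla HEK293T, agonist mode. Cells plated 5 h at 37 °C, compound titration 16 h at 37 °C, CCF4 dye 2 h RT, ratio 460/530 nm. Hill fit → EC50, efficacy vs 50 nM 1α,25-(OH)2D3.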

[6] = qHTS assay for small molecule agonists of retinoid X receptor alpha signaling (AID 588544; calls by dose curve;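 as to activation: 0% = DMSO basal wells and 100% = reference agonist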); conditions: HEK293T RXRa-UAS-bla, beta-lactamase reporter, 18 h; 530 nm emission
[7] = target: Retinoic acid receptor RXR-alpha (Homo sapiens) (UniProt P19793); assay: as above; conditions: HEK293T RXRa-UAS-bla, beta-lactamase reporter, 18 h; series mostly up to 76.7 µM
Chain of Retinoic acid receptor RXR-alpha (Homo sapiens) (P19793 whole entry, looked up): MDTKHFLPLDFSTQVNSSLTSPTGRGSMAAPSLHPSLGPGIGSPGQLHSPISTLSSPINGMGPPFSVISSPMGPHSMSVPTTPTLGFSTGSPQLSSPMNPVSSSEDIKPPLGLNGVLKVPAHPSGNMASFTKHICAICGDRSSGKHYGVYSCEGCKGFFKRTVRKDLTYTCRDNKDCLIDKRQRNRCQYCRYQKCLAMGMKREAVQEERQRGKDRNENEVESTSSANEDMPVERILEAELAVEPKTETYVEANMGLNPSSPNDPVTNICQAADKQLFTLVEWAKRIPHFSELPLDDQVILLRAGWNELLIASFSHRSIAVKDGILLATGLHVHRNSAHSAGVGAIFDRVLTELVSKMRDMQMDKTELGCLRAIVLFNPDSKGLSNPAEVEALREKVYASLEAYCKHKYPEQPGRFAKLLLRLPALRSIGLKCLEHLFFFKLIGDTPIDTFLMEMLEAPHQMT

[8] = qHTS assay for small molecule antagonists of retinoid X receptor alpha signaling (AID 588546; active = well fitted inhibition curve with a large enough effect in the signal ratio, with a control signal flat, not every such curve was filed as active; the % refers to the signal ratio;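 also: cells stimulated with 9-cis-retinoic acid as agonist; % is scaled to controls: 0 for no effect and ±100 for the full control effect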); conditions: HEK293T RXRa-UAS-bla, beta-lactamase ratio, antagonist mode; measured here: W530 green channel, cytotoxicity proxy
Summary of the method: (§1)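 Beta-lactamase reporter inhibition, read as CCF4 fluorescence ratio (ex 405, em 460/530 nm) after 2 h at RT. HEK293T UAS-bla cells, 2500/well, were stimulated with 9-cis-RA at 500 or 100 nM final alongside test compound for 18 h at 37 C.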

[9] = target: Retinoic acid receptor RXR-alpha (Homo sapiens) (UniProt P19793); assay: as above; conditions: HEK293T RXRa-UAS-bla, beta-lactamase ratio, antagonist mode
Summary of the method: as §1

[10] = qHTS assay for small molecule activators of the p53 signaling pathway (AID 651743; active = well fitted activation curve with a large enough effect in the signal ratio, not every such curve was filed as active; the % refers to the signal ratio; also: potency is read from the fitted curve at half-maximal effect; as to activation: % of control where 0% means no effect); conditions: HCT-116 p53RE-bla, beta-lactamase FRET ratio, 16 h; activation: stronger effect = higher value
Summary of the method: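 Screen for p53 pathway agonists uses stably transfected p53RE-bla HCT-116 cells, 4,000 per well, treated 16 h at 37 C with compounds in DMSO.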

[11] = qHTS assay for environmental chemicals that activate the Aryl hydrocarbon Receptor (AhR) signaling pathway (AID 651777); conditions: 1A2-DRE human hepatoma cells, luciferase, 24 h; activation: stronger effect = higher value; also: nearly all actives have a fitted effect of over 15% in size; also: potency is read from the fitted curve at half-maximal effect; as to activation: % of control where 0% means no effect
Summary of the method: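 Luminescence read-out: One-Glo added for 30 min at RT after 24 hr compound treatment (37 C, 5% CO2) of human hepatoma cells expressing a DRE/CYP1A2 promoter–luciferase reporter; increased signal indicates AhR activation.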

[12] = target: Peroxisome proliferator-activated receptor alpha (Homo sapiens) (UniProt Q07869); assay: qHTS assay for small molecule agonists of the peroxisome proliferator-activated receptor alpha (PPARalpha) signaling pathway (AID 651778); conditions: PathHunter PPARalpha complementation, chemiluminescence, 6 h; max response: stronger effect = higher value; also: % of control where 0% means no effect
Chain of Peroxisome proliferator-activated receptor alpha (Homo sapiens) (Q07869 whole entry, looked up): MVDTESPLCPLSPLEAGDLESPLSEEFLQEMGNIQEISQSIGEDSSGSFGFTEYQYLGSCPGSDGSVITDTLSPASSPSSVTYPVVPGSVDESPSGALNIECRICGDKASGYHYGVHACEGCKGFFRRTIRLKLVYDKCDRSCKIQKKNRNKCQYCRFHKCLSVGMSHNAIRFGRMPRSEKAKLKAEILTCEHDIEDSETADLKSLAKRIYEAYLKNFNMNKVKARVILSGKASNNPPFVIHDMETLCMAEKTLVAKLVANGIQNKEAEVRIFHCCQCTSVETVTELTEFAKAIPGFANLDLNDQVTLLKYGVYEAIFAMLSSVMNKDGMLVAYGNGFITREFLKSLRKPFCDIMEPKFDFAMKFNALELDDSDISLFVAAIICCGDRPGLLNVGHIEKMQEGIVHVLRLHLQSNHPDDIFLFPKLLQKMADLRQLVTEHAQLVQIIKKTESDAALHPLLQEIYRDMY
Summary of the method: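 Chemiluminescence from complemented enzyme reported PPARalpha activation in cells after 6 hr of compound treatment at 37 C. The detection reagent was incubated for 60 min at room temperature, and compounds were scored as agonists.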

[13] = qHTS assay for small molecule agonists of the antioxidant response element (ARE) signaling pathway measured by Nrf2-dependant transcriptional activity (AID 720636; active = well fitted curve in the direction sought with a large enough effect in the repeat runs; an effect the other way counts as inactive or inconclusive;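 also: HepG2 cells with an ARE-driven luciferase reporter; % of control where 0% means no effect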); conditions: ARE-luc HepG2, Nrf2 luciferase reporter, 16 h; series mostly up to 92.4 µM
Summary of the method: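 HepG2 ARE-luc reporter line, 1% dialyzed FBS; 6 hr attachment at 37 C, compound pinned in, 16 hr at 37 C/5% CO2; ONE-Glo, 30 min RT, luminescence read.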

[14] = qHTS assay for small molecule agonists of the antioxidant response element (ARE) signaling pathway measured by Nrf2-dependant transcriptional activity - cell viability counter screen (AID 720653; active = well fitted curve in the direction sought with a large enough effect in the repeat runs; an effect the other way counts as inactive or inconclusive; also: % is scaled to controls: 0 for no effect and ±100 for the full control effect); conditions: ARE-bla HepG2 viability, CellTiter-Glo ATP luminescence, 16 h; max response: stronger effect = lower value
Summary of the method: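 Cytotoxicity counter screen: intracellular ATP quantified by CellTiter-Glo luminescence in the same ARE-bla HepG2 plates, after 16 h compound exposure and a 2 h beta-lactamase substrate step.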

[15] = qHTS assay for cell viability of HEK293 cells (AID 743288); conditions: ATP luminescence (CellTiter-Glo), 18 h; max response: stronger effect = lower value; also: nearly all actives have a fitted effect of over 50% in size; also: potency is read from the fitted curve at half-maximal effect; as to max response: % is scaled to controls: 0 for no effect and ±100 for the full control effect
Summary of the method: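 Environmental chemicals tested in qHTS format against parental HEK293 cells; 18 h treatment, 37 C; read-out ATP luminescence (CellTiter-Glo), 30 min RT development.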

[16] = qHTS assay for cell viability of the p53RE-bla HCT-116 cell line (AID 743292); conditions: p53RE-bla HCT-116 viability, ATP luminescence, 16 h; series mostly up to 95 µM; also: nearly all actives have a fitted effect of over 55% in size; also: potency is read from the fitted curve at half-maximal effect
Summary of the method: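 Luminescent ATP quantitation (CellTiter-Glo) served as the viability read-out; reagent was added after 16 h compound exposure at 37 C and read after 30 min at room temperature. Cells: p53RE-bla HCT-116, 4,000 per well.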

[17] = target: Nuclear receptor subfamily 1 group I member 2 (Rattus norvegicus) (UniProt Q9R1A7); assay: qHTS assay for small molecule activators of the rat pregnane X receptor (rPXR) signaling pathway (AID 651751; call rule not given here; also: 0% is about no effect); conditions: rPXR reporter cells, luciferase (One-Glo), 24 h
Chain of Nuclear receptor subfamily 1 group I member 2 (Rattus norvegicus) (Q9R1A7 whole entry, looked up): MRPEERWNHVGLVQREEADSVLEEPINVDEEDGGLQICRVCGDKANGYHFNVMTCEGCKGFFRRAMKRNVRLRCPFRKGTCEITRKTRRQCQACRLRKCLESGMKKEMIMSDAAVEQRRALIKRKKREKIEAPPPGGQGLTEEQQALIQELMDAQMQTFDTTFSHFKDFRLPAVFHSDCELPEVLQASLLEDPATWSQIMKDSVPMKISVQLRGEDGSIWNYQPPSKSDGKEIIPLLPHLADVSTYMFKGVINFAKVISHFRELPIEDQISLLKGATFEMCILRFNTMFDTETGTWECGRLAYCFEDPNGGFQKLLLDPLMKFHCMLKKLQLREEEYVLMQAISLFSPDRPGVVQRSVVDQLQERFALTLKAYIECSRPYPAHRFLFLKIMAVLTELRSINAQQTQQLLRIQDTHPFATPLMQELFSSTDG

[18] = qHTS assay for small molecule activators of the human pregnane X receptor (PXR) signaling pathway (AID 720659; call rule not given here; also: 0% is about no effect); conditions: DPX-2 HepG2 CYP3A4-luciferase, 24 h; series mostly up to 92.3 µM
[19] = target: Glucocorticoid receptor (Homo sapiens) (UniProt P04150); assay: qHTS assay for small molecule agonists of glucocorticoid receptor signaling (AID 588532; active = well fitted curve in the direction sought with a large enough effect in the signal ratio, with a control signal flat; the % refers to the signal ratio;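 also: 100% = dexamethasone at 0.1 µM and 0% = DMSO only wells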); conditions: HeLa MMTV-bla, beta-lactamase ratio, agonist, 18 h; stronger effect = higher value; percent of dexamethasone control, DMSO zero
Chain of Glucocorticoid receptor (Homo sapiens) (P04150 whole entry, looked up): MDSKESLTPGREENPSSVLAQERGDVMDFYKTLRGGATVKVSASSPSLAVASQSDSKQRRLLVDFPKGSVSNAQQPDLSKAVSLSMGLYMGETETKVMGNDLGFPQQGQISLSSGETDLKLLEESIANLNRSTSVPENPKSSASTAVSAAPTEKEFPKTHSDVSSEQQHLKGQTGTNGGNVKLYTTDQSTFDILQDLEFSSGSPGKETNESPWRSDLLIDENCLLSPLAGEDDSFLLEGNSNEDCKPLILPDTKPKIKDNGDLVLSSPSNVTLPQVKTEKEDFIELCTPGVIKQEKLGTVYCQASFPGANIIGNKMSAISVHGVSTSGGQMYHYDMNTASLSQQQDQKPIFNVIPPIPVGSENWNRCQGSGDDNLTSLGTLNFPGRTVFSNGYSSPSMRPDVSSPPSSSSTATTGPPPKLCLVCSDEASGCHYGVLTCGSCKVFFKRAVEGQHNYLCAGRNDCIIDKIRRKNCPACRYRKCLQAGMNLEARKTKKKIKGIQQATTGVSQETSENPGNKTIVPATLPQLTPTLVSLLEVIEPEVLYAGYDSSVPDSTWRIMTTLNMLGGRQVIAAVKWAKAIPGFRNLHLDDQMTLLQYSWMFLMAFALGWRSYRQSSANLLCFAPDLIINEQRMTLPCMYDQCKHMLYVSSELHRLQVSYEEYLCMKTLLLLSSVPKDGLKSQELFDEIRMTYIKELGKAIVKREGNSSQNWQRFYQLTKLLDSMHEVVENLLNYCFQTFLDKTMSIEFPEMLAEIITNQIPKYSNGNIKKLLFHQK
Summary of the method: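 Quantitative HTS using CellSensor MMTV-bla HeLa cells in charcoal/dextran-treated serum; compounds tested up to 92 uM. After 18 h at 37 C, CCF4 dye reported reporter induction.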

[20] = target: Thyroid hormone receptor beta (Homo sapiens) (UniProt P10828); assay: qHTS assay for small molecule agonists of thyroid hormone receptor beta signaling (AID 588545; calls by dose curve;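 also: 0% = DMSO only and 100% = 10 nM T3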); conditions: TR-UAS-bla GripTite HEK 293, beta-lactamase ratio, agonist mode, 18 h; series mostly up to 76.7 µM
Chain of Thyroid hormone receptor beta (Homo sapiens) (P10828 whole entry, looked up): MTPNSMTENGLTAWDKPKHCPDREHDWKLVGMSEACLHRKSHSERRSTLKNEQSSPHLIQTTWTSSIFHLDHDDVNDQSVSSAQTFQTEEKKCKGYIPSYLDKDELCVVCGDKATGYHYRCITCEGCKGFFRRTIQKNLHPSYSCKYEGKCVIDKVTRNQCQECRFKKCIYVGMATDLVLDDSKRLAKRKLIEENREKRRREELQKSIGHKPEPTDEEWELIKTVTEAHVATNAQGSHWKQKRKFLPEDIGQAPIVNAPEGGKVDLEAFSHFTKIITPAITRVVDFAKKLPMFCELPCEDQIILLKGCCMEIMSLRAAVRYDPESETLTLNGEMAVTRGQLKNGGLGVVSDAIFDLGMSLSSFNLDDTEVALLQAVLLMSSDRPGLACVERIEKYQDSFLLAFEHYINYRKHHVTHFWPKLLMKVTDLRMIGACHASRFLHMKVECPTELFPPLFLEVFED
Summary of the method: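 TR-UAS-bla GripTite HEK 293 cells (2500/well, medium with 2% charcoal/dextran FBS) were treated in agonist mode for 18 h at 37 C, titrated. Beta-lactamase was read by CCF4 ratio after 2 h; normalized to 10 nM T3 (100%) and DMSO, Hill-fitted for EC50 and efficacy.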

O=C(Cl)c1cccc(C(=O)Cl)c1
-3.89%: max response [8]
inactive: outcome [2] | Potency [3] | Potency [4] | outcome [5] | Potency [7] | max response [9] -13.1% | activation [10] -3.51% | activation [11] -0.235% | max response [12] -0.213% | Potency [13] | max response [14] 5.28% | max response [15] -6.55% | Potency [16] | max response [17] -0.886% | outcome [18]
-11.7%: max response [1]
-7.46%: max response [6]

CCN(Cc1c(F)cccc1Cl)c1c([N+](=O)[O-])cc(C(F)(F)F)cc1[N+](=O)[O-]
inactive: outcome [2] | Potency [3] | Potency [4] | outcome [5] | activation [10] 1.01% | activation [11] 0.127% | Potency [13] | max response [14] -3.47% | Potency [16]
-79%: max response [1]

CC[C@H](C)C1O[C@]2(C=C[C@@H]1C)C[C@@H]1C[C@@H](C/C=C(\C)[C@@H](O[C@H]3C[C@H](OC)[C@@H](O[C@H]4C[C@H](OC)[C@H](NC(C)=O)[C@H](C)O4)[C@H](C)O3)[C@@H](C)/C=C/C=C3\CO[C@@H]4[C@H](O)C(C)=C[C@@H](C(=O)O1)[C@]34O)O2 (stereo not given in full)
active: Potency [15] 44.7 µM | Potency [16] 14.1 µM
inactive: activation [19] -14.6% | activation [11] -11.2% | max response [12] 6.61% | Potency [13] | outcome [18]

S=C([S-])NCCNC(=S)[S-].S=C([S-])NCCNC(=S)[S-].[Mn+2].[Zn+2]
inactive: outcome [2] | outcome [5] | Potency [20] | activation [11] 0.587% | max response [14] 17.6% | max response [15] 2.96% | max response [17] -11.1%

C[C@]12CC[C@@H]3c4ccc(O)cc4CC[C@H]3[C@@H]1CC[C@H]2O
inactive: activation [19] -4.59% | outcome [2] | Potency [4] | outcome [5] | Potency [20] | activation [10] 23.4% | activation [11] 0.328% | max response [12] -0.0791% | Potency [13] | max response [14] -10.8% | max response [15] -24% | Potency [16]

O=C(Nc1ccccc1)c1cc(Cl)ccc1O
inactive: Potency [4] | outcome [5] | Potency [20] | max response [12] 0.537% | outcome [18]
active: Potency [10] 10 µM | Potency [11] 15.8 µM | Potency [16] 35.5 µM

Nc1ccc(Nc2ccccc2)cc1
inactive: outcome [2] | max response [9] -27.9% | activation [11] 5.3% | max response [12] -0.422% | max response [14] 14.3% | max response [15] -17.7% | Potency [16] | max response [17] 8.87%
-6.58%: max response [8]

S=C(S)NCCNC(=S)S
inactive: outcome [2] | Potency [3] | outcome [5] | Potency [20] | activation [11] 0.998% | max response [12] 0.0068% | max response [14] -0.0675% | max response [15] -6.97% | Potency [16] | max response [17] -0.407%

CN(C)c1ccc(C(c2ccccc2)c2ccc(N(C)C)cc2)cc1
inactive: outcome [5] | activation [10] -0.413% | activation [11] 1.41% | max response [12] -1.55% | Potency [13] | max response [14] -16.8% | max response [15] -22.1% | Potency [16] | max response [17] 5.9%
